Source: PubChem BioAssay (National Center for Advancing Translational Sciences (NCATS))
MCF10A rereplic: induces DNA re-replication in MCF 10a normal breast cells; MCF 10A DNA re-replication, Hoechst nuclear intensity, 48 h; Potency, µM (highest dose often 46.1 µM), without a hit: at the top dose activity, positive = re-replication, actives largely listed as activators; hit rate 2.9% among 350,000; AID 624296; note: % of control where 0% means no effect; nearly all actives have a fitted effect of over 50% in size
SW480 rereplic: inducers of DNA re-replication in SW480 colon cancer cells. SW480 DNA re-replication, Hoechst DNA content imaging, 48 h. Potency, µM (doses to about 46.1 µM), inactives show at the highest dose re-replication activation, usual class: activators. hit rate 1.8% among 340,000; note: % of control where 0% means no effect; nearly all actives have a fitted effect of over 55% in size
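Hoechst fluorescence of nuclei (405 nm excitation, 500-530 nm emission) measured by plate-scanning imager after 48 hr compound exposure at 37 C; re-replication scored as increased number of nuclei with elevated intensity.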
KB-V1 cytotox: kills drug-selected multidrug resistant KB-V1 cells; KB-V1 MDR cells viability, CellTiter-Glo, 72 h; Potency, µM (doses to about 46.1 µM), usual class: cytotoxic; hit rate 3.4% among 400,000; note: % is set by controls: 0 for no effect and ±100 for the full control effect; nearly all actives have a fitted effect of over 60% in size
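Luminescent ATP read-out (CellTiter-Glo, 10 min) measures survival of drug-selected KB-V1 MDR cells after 72 h, 37 degrees C compound exposure. Medium: phenol-red-free DMEM, 10% FBS. Values from fitted concentration-response curves.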
ELG1 DNA repair: inhibitors of ELG1-dependent DNA repair in HEK293T cells; HEK293T ELG1-luciferase reporter, luminescence, 16 h; DNA damage induced by 5-fluorouridine; Potency, µM (doses to about 46.1 µM), inactives show top-dose activity change, negative = inhibition, hits mostly inhibitors; hit rate 2.3% among 330,000; note: % is set by controls: 0 for no effect and ±100 for the full control effect; nearly all actives have a fitted effect of over 55% in size
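Quantitative HTS, concentration-response format. 2,000 cells/well co-treated with 5-fluorouridine and compound, 16 hr in 5% CO2 at 37 °C; ONE-Glo luminescence read after 30 min.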
KB-3-1 tox: kills parental KB-3-1 adenocarcinoma cells. KB-3-1 viability, CellTiter-Glo ATP luminescence, 72 h. Potency, µM (series often up to 46.1 µM), most hits filed as cytotoxic. hit rate 1.4% among 400,000. AID 1347075; note: % is set by controls: 0 for no effect and ±100 for the full control effect; nearly all actives have a fitted effect of over 60% in size
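Parental KB-3-1 adenocarcinoma cells in phenol-red-free DMEM with 10% FBS were pin-treated with compounds at several concentrations, incubated 72 h at 37 °C, and viability read by CellTiter-Glo luminescence; concentration-effect curves were fitted after normalization.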
* = called active by the depositor; i = inactive; ? = inconclusive; nt = no result shown; ! = a repeat was not active; [ ] = dose if it differs, or a comment. Sampled rows, rich in hits. Any-hit rate of the full collection: about 8.1%. Calls come from the whole dose curve; as a rule, active = well fitted curve in the direction sought with a large enough effect; inconclusive = small, poorly fitted or top-dose-only effect, or another doubt; inactive = no such curve, though single readings can be large; an effect the other way counts as inactive or inconclusive. Potency is the fitted concentration of half-maximal effect.

SMILES	MCF10A rereplic	SW480 rereplic	KB-V1 cytotox	ELG1 DNA repair	KB-3-1 tox
Nc1ccc2ccccc2c1	0.0%	-5.0%	i	nt	i
CCCCCCCn1c(=O)c(C(=O)Nc2cnccn2)c(O)c2ccccc21	3.66µM*	?	2.59µM*	?	3.26µM*
Cc1ccc2scc(N3CCN(C)CC3)c(=O)c2c1	nt	nt	i	nt	i
CCCCCCn1c(=O)c(C(=O)Nc2nc(CC(=O)OCC)cs2)c(O)c2ccccc21	?	-32.5%	2.06µM*	1.64µM*	?
COc1ccc2c(c1OC)C(=O)OC2C1c2cc3c(cc2CCN1C)OCO3 (configuration not stated)	?	-5.5%	?	?	i
[O]=[Cd]	-1.0%	-7.8%	nt	nt	nt
CCCCn1nnnc1C(c1cccc2ccccc12)N1CCC2(CC1)C(=O)NCN2c1ccccc1 (configuration not stated)	nt	nt	20.6µM*	nt	?
NCCNc1ccc([N+](=O)[O-])c2cccnc12	0.651µM*	24.2%	i	24.0%	?
O=c1[nH]c2ccccc2n1C1CCN(C(c2nnnn2-c2ccc3c(c2)OCCO3)C2CC2)CC1 (configuration not stated)	nt	nt	i	nt	?
O=C(Cc1c[nH]c2ccccc12)NNCc1ccc(N(CCCl)CCCl)cc1	24.7%	16.4µM*	i	nt	?
NCC[C@H](O)C(=O)N[C@H]1C[C@@H](N)[C@@H](O[C@H]2O[C@@H](CN)[C@@H](O)[C@@H](O)[C@@H]2N)[C@@H](O[C@H]2O[C@@H](CO)[C@@H](O)[C@@H]2O)[C@@H]1O	1.1%[20.6 µM]	0.1%[20.6 µM]	nt	nt	nt
CCOP(=O)(OCC)c1nc(-c2cccc3ccccc23)oc1NCc1ccccc1	?	?	9.2µM*	?	i
COc1ccc(-c2nc3ccc(C(=O)N4CCC5(CC4)OCCO5)cc3nc2-c2ccc(OC)cc2)cc1	?	23.1µM*	i	16.4µM*	i
COc1cc(CCN)ccc1O	1.0%	-36.7%	i	15.5%	i
ClC1=C(Cl)C2(Cl)C(CBr)CC1(Cl)C2(Cl)Cl (configuration not stated)	18.8µM*	-5.8%	nt	nt	nt
O=C(CF)N(O)c1ccc(C=Cc2ccccc2)cc1	6.51µM*	10.3µM*	i	nt	i
C=CCn1c(O)c(C(C)=NC(C)c2ccccc2)c(=O)[nH]c1=O (configuration not stated)	1.3%	-3.6%	?	?	i
CCOC(=O)[C@]12Cc3c(cc(OC)c(OC)c3OC)[C@H]1N(C(C)C)C(=O)c1cc(OC)ccc12	nt	nt	2.59µM*	nt	4.11µM*
COC(=O)C1=C(c2ccc(F)cc2OCc2ccccc2)C[C@@H]2CC[C@H]1N2C(=O)NCc1ccc(F)cc1	?	0.517µM*	i	?	?
COc1cc(CN=C(C)c2c(O)n(C)c(=O)n(C)c2=O)cc(OC)c1	13.0%	-7.1%	?	13µM*	?
CN(C)C(=S)SSC(=S)N(C)C	21.1µM*!	1.33µM*	i	?	i
CC1(C)[C@@H](C=C(Cl)Cl)[C@@H]1C(=O)OCc1c(F)c(F)cc(F)c1F	1.9%	-0.4%	nt	nt	nt
O=C1C2CC=CCC2C(=O)N1SC(Cl)(Cl)Cl (configuration not stated)	4.22µM*	6.68µM*	nt	nt	nt
C[C@H](CO)N1C[C@H](C)[C@@H](CN(C)Cc2ccc(-c3ccccc3)cc2)Oc2c(NC(=O)c3ccncc3)cccc2C1=O	?	17.6%	i	?	?
CC1=CC(C)CC(C)OC(=O)CC(c2ccc(O)cc2)NC(=O)C(Cc2c(Br)[nH]c3ccccc23)N(C)C(=O)C(C)NC(=O)C(C)C1 (configuration not stated)	?	0.116µM*	1.64µM*	nt	0.184µM*
SMILES	MCF10A rereplic	SW480 rereplic	KB-V1 cytotox	ELG1 DNA repair	KB-3-1 tox
O=C(CCl)c1ccc(Oc2ccc(C(=O)CCl)cc2)cc1	26.6µM*	17.7%	nt	nt	nt
CN(C)CCNC(=O)C(=O)NCC1OCCCN1S(=O)(=O)c1cccs1 (configuration not stated)	0.9%	?	i	6.6%	?
CCOC(=O)c1ccc(NC(=O)c2cccn(Cc3ccc(C)cc3)c2=O)cc1	nt	nt	i	nt	?
CCOC(=O)[C@]12Cc3cc(C)ccc3[C@H]1N(C)C(=O)c1cc(OC)ccc12	nt	nt	i	nt	7.31µM*
Cc1nn(-c2ccccc2)c2c1C(c1ccc3c(c1)OCO3)SCC(=O)N2 (configuration not stated)	14.6µM*	23.7%	?	?	i
O=c1[nH]c(=O)n(Cc2ccc(F)cc2)c(O)c1C=NCCCO	6.7%	-4.7%	i	16.3%	i
COc1ccc(C(=O)CCNc2ccc(F)cc2)cc1	0.0%	-8.4%	i	?	i
